Experimental data: PubChem BioAssay AID1531 (NMMLSC, 2009)
Hit rate of the full screen: of about 290,000 compounds, about 3,300 (1.1%) were called active. This is one part of a sample in which actives are shown more often than they occur. Cut-off read from the data, not from the text of the source: active = binding response below about 67% or above about 130%; inconclusive = no clear call, values can overlap the other calls; inactive = in between.

The molecules below were run against Mitogen-activated protein kinase kinase kinase 2 (Homo sapiens) (UniProt Q9Y2U5) (assay: wildtype MEKK2 PB1-MEK5 interaction, increase or decrease – biochemical, multiplex bead flow cytometry, Alexa488-MEK5, primary screen (AID 1531)). Settings: Alexa488-MEK5 binding to MEKK2 WT, at 10 µM, actives lie on both sides.

Binding response (% of control), active:
Cc1ccccc1C1CC(c2cccs2)=NN1S(C)(=O)=O (stereo not given) 16%, CN1C(=O)/C(=C\c2ccc(-c3ccccc3)o2)SC1=S 14% [inhibitor], CCOC(=O)c1c(-c2ccccc2)csc1NC(=S)NC(=O)c1ccccc1 13% [inhibitor], COC(=O)c1[nH]c2cccc(C)c2c1NC(=O)CN1CCCc2ccccc21 18% [inhibitor], Oc1c(C=Nc2cccc3nsnc23)ccc2ccccc12 31% [inhibitor], O=C(NCCCN1CCN(c2ccc(F)cc2)CC1)Nc1ccc([N+](=O)[O-])cc1 140%, CCN(CC)C(=O)CC(c1ccc2c(c1)OCO2)c1c(OC)cc(OC)c2c(-c3ccccc3)cc(=O)oc12 (stereo not given) 143%, CCCCn1c(SCC(=O)NCCc2ccc(OC)c(OC)c2)nc2c1c(=O)n(C)c(=O)n2C -4% [inhibitor], Cc1cccc(C)c1NC(=O)C1(C)c2cccc[n+]2CC(=O)N1Cc1cccs1 (stereo not given) -5%, COc1ccc(CCn2c(NN=C3CCCC3)nc3c2c(=O)[nH]c(=O)n3C)cc1 39% [inhibitor], COc1cccc(CNCCc2c[nH]c3ccccc23)c1OCc1ccccc1F 159%, O=C(CC1SCCNC1=O)Nc1ccc(Cl)c(Cl)c1 (stereo not given) 186%

Binding response (% of control), inactive:
COc1ccc(Cl)cc1NC(=O)NCC1CCN(Cc2ccccc2F)CC1 118%, O=C(NCc1nnc(SCC(=O)N2CCCCCC2)o1)c1ccc(F)cc1 102%, CCC(C)C(=O)Nc1ccccc1N1CCN(c2ccc(F)cc2)CC1 (stereo not given) 101%, CCCNC(=O)c1ccc(Cl)c(Cl)c1 101%, CC(C)(C)C(=O)c1cnc(Nc2ccccc2)s1 100%, COc1ccc(-c2nc3c(s2)CCc2onc(-c4ccc(Br)cc4)c2-3)cc1 95%, COc1ccc(C2NC(=O)C(=O)/C2=C(\O)c2ccc(Cl)cc2)cc1OC (stereo not given) 109%, O=C(O)c1ccccc1-c1ccccc1C(=O)NCCc1ccccc1 100%, CCCC1=Nc2cc(C(=O)NCc3ccco3)ccc2Sc2ccccc21 98%, Cc1c(C)c2c(OCC(=O)NCCCO)cc3c(c2oc1=O)CCC(C)(C)O3 99%, Cc1ccc(CSCC2Nc3ccc(C(=O)N4CCN(c5ccc(F)cc5)CC4)cc3NC2=O)cc1 (stereo not given) 94%, O=C(CCl)NNc1nc(-c2ccccc2)c2cc(Cl)ccc2n1 102%, Cc1cc(C)cc(C(=O)NC(CC(N)=O)c2ccc(N3CCC(N4CCCCC4)CC3)c([N+](=O)[O-])c2)c1 (stereo not given) 105%, CN(C)S(=O)(=O)c1ccc2oc(SCC(=O)Nc3ccccc3F)nc2c1 99%, O=C(O)CC/C(=C\c1cc2c(cc1Br)OCO2)c1nc2ccccc2s1 95%, Cc1cc(C)cc(N(CC(=O)NC2CCCC2)C(=O)CCC(=O)Nc2cc(C)on2)c1 96%, O=C(Cc1c(F)cccc1Cl)N1CCN(C(=O)c2ccco2)CC1 99%, CCOC(=O)C1(CCOc2ccccc2)CCN(Cc2cc(OC)c(O)cc2Cl)CC1 126%, COc1ccc(-c2[nH]ncc2CN(C)Cc2cc(C)[nH]n2)c(F)c1 83%, Cc1ccc(C)c(OCc2cc(C(=O)N3CCN(c4cnccn4)CC3)no2)c1 93%, CCc1ccc(NC(=O)Cn2nnc(C(=O)NCc3ccc(OC)cc3)c2N)cc1 104%, Cc1cc2oc3ccc(NCCC4CCCN4C)cc3c(=O)c2cc1C (stereo not given) 135%, Cc1cccc(C(=O)OC(C)CN2CCN(C)CC2)c1 (stereo not given) 97%, O=C(CSc1ccc(-c2ccc(Br)cc2)nn1)NCC1CCCO1 (stereo not given) 107%, Cc1ccc(-c2ccc(=O)n(CC(=O)NCCCN3CCCCC3)n2)cc1 109%, Cc1nc2nc[nH]n2c(=O)c1C/C=C/c1ccccc1 83%, COc1cccc(OCC(=O)Nc2ccccc2C(N)=O)c1 115%, Cc1cc(S(=O)(=O)c2cc3ccc(O)c(C)c3oc2=O)ccc1F 102%, CCN(CC(=O)NCC(=O)Nc1cccc(C)c1C)Cc1ccccc1 103%, COc1ccc(CCNS(=O)(=O)c2cc3c(cc2C)NC(=O)CO3)cc1OC 98%, CCOC(=O)c1ccc(NC(=O)c2c(NCc3ccccc3)[nH]c(=O)[nH]c2=O)cc1 102%, Cc1ccc(C23CC4CC(CC(C(=O)NCC(=O)O)(C4)C2)C3)cc1 105%, Cc1cccc(OCC(=O)NCC(=O)N/N=C/c2ccc(N(C)C)cc2)c1 106%, CCC(C(=O)NCc1cccnc1)n1nc(C)c2sc3ccccc3c2c1=O (stereo not given) 103%, CCOc1cc(C)c(S(=O)(=O)NCc2ccccn2)cc1C 102%, C=CCOC(=O)C1=C[C@H](c2ccc(Br)cc2)C[C@H](OCCCCO)O1 95%, CS(=O)(=O)N1CCN(C(=O)CSc2ccccc2)CC1 101%, CCc1ccc(N(CC(=O)Nc2sc3c(c2C(=O)OC)CCCC3)S(C)(=O)=O)cc1 93%, COc1cccc(CC2(CO)CCN(Cc3cnc(-c4cccc(C)c4)nc3)CC2)c1 98%, CC(C)c1nc2cc(C(=O)NC(C)c3cnn(C)c3)ccc2o1 (stereo not given) 104%, Cc1cccc(NC(=O)c2cc([N+](=O)[O-])ccc2N2CCN(C)CC2)c1 101%, COc1ccc(OCCCCN2CCC(C)CC2)cc1 106%, CCOC(=O)c1cc2c(ccn2C)n1CC(=O)N1CCC(C)CC1 110%, CC1(C)C2CC[C@]3(C)C(CC=C4[C@@H]5C[C@@](C)(CO)CC[C@]5(C(=O)O)CC[C@]43C)[C@@]2(C)CC[C@@H]1O (stereo not given in full) 105%, N#C/C(=C\c1cccnc1)C(=O)Nc1ccc(SC(F)F)cc1 107%, O=C(NCc1ccco1)/C(=C\c1cccc([N+](=O)[O-])c1)NC(=O)c1ccco1 101%, CCOC(=O)c1c(-c2ccccc2)oc2cc(Br)c(O)c(C=O)c12 94%, Cc1ccccc1CN1C(=O)c2ccccc2Sc2ccc(C(=O)NCCCN3CCOCC3)cc21 110%
